Inconclusive results are not listed. Entries that show only a call come without a potency. Active and inactive are the calls of the source. Calls follow the shape of the dose curve; as a rule, active = well fitted cell-killing curve with a large enough effect in the repeat runs; inconclusive = weak or mixed curves, or effect the other way; inactive = no such curve, though single readings can be large or run the other way.
Potency is read from the fitted curve at half-maximal effect.

The nature of this experiment: qHTS assay to identify small molecule antagonists of the retinoid-related orphan receptor gamma (ROR-gamma) signaling pathway - cell viability counter screen (AID 1159520). Also: nearly all actives have a fitted effect of over 50% in size. The settings on record: Tet-on RORgamma CHO cells viability, ATP luminescence, 16 h; series mostly up to 92.4 µM. The text has this: U.S. Tox21 Program National Center for Advancing Translational Sciences [NCATS] NIH Chemical Genomics Center [NCGC] U.S. Environmental Protection Agency [EPA] National Institutes of Environmental Health Sciences [NIEHS] National Toxicology Program [NTP] U.S. Food and Drug Administration [FDA] Tox21 Assay Overview: Nuclear steroid hormone receptors are involved in many biological processes including inflammatory responses, cell proliferation, and apoptosis. Environmental factors or compounds disrupting these nuclear receptor pathways and gene expression may promote susceptibility to immunotoxicants and autoimmune diseases. One important group of these expression factors are the retinoid-related orphan receptors. To assess compounds that may interfere with the retinoid-related orphan receptor gamma (ROR-gamma) transcription factor, a cell-based luciferase assay was used. The CHO cell-based assay utilizes a TET-inducible ROR expression factor and ROR response element-LUC reporter gene. Reporter gene activity was induced using Doxycycline Hyclate and measured after 16 hr incubation. Tet-on ROR gamma CHO cells were used to screen against the Tox21 10K compound library for cytotoxicity by measuring the viability of the cells based on the quantitation of the ATP.
Tox21 Assay Protocol Summary: Tet-on ROR gamma CHO cells were dispensed at 1,000 cells in 4 uL of culture medium per well into white wall/solid bottom 1536-well plates using a Multidrop Combi (Thermo Scientific, Waltham, MA) dispenser. Following incubation at 37 C and 5% CO2 for 4 hr, 23 nL of compounds dissolved in DMSO, positive controls or DMSO only were transferred by a Pintool station (Kalypsys, San Diego, CA) and after 2 hr incubation at 37 C, one ul of 1 uM (final concentration) of Doxycycline Hyclate was added to all the wells by using a Flying Reagent Dispenser (FRD) (Aurora Discovery, San Diego, CA). After 16 hr incubation at 37 C and 5% CO2, 5 uL of CellTiter-Glo reagent (Promega Corporation, Madison, WI) was added to each assay plate using FRD. After 30 min incubation at room temperature, luminescence was quantified on a ViewLux plate reader (Perkin Elmer, Waltham, MA).
A general note: qHTS replaces the single test concentration by a dilution series.
Regarding `CN/C(=N\[N+](=O)[O-])NCc1cnc(Cl)s1`, the Potency result was “inactive”.

Regarding `O=[N+]([O-])c1cc(C(F)(F)F)c(Cl)c([N+](=O)[O-])c1Nc1ncc(C(F)(F)F)cc1Cl`, the Potency was 4860 nM (active). `O=c1[nH]c(Cl)c(Cl)cc1Cl`: the Potency entry is “inactive”.

Take `C[C@]12CC[C@H]3[C@@H](CCC4=CC(=O)CC[C@@H]43)[C@@H]1CC[C@@H]2OC(=O)CCc1ccco1`: the Potency result is “inactive”. The entry for `O.O.O.O.O.O.O=S(=O)([O-])[O-].[Ni+2]` is “inactive”. `CCC1(CC)C(=O)N=C(O)NC1=O`: the Potency result was “inactive”. The entry for `CSSC` is “inactive”; for `c1csc(-c2ccc(-c3cccs3)s2)c1` it is “inactive”.

Take `O=C(Nc1ccc(F)cc1F)c1cccnc1Oc1cccc(C(F)(F)F)c1`: the Potency entry is “inactive”. In the case of `Cc1cccc(Cc2cnc[nH]2)c1C`, the Potency entry was “inactive”.

With `O=C(N[C@@H]1N=C(c2ccccc2F)c2cccc3c2N(CC3)C1=O)c1cc2ccccc2[nH]1`, the Potency result was “inactive”.

For the molecule `O=[N+]([O-])c1cccc2cccc([N+](=O)[O-])c12`, the Potency entry was “inactive”. As for `CCCCn1cc[n+](C)c1.[Cl][Fe-]([Cl])([Cl])[Cl]`, the Potency entry is “inactive”. The entry for `CCOP(=O)(Sc1ccccc1)Sc1ccccc1` is “inactive”. For the molecule `[F][Sn]([c]1ccccc1)([c]1ccccc1)[c]1ccccc1`, the Potency is 864 nM (active). The figure for `CC(O)C(=O)[O][Hg][c]1ccccc1` (stereo not given) is 1370 nM (active); for `C=CCBr` it is “inactive”. In the case of `c1ccc2c(c1)cc1ccc3cccc4ccc2c1c34`, the Potency entry was “inactive”. The entry for `Cc1ccc2cc3c(ccc4ccccc43)c3c2c1CC3` is “inactive”; for `CCC[CH2][Sn]([CH2]CCC)([O]C(C)=O)[O]C(C)=O` it is 97.8 nM (active). As for `N#Cc1sc2c(=O)c3ccccc3c(=O)c=2sc1C#N`, the Potency was 2170 nM (active). In the case of `CCOC(=O)Cc1ccccc1`, the Potency result was “inactive”. Turning to `COC(=O)C(C)N(C(=O)c1ccco1)c1c(C)cccc1C` (stereo not given), the Potency result was “inactive”. The entry for `CCCCN(CCCC)C(=S)S` is “inactive”; for `CC(=O)[O][Pb]([c]1ccccc1)([c]1ccccc1)[c]1ccccc1` it is 770 nM (active); for `Cc1ccc(C)c2ccccc12` it is “inactive”. The entry for `CCCCc1ccccc1` is “inactive”; for `[Cl-].[Cl-].[Sn+2]` it is “inactive”. Take `CC1CCCC1`: the Potency result is “inactive”.

`CCCCCON=O`: the Potency result is “inactive”. The entry for `CC(=O)[O-].CC(=O)[O-].O.O.O.[Pb+2]` is “inactive”. The figure for `Clc1ccc(C(Cl)(Cl)Cl)cc1Cl` is 53300 nM (active); for `c1ccc(Nc2ccc(Nc3ccccc3)cc2)cc1` it is “inactive”. The entry for `[C-]1=CC=CC1.[Cl][Zr+2][Cl].c1cc[cH-]c1` is “inactive”. On to `CN1C2CCC(C)(C)C1CC(OC(=O)C(O)(c1cccs1)c1cccs1)C2` (stereo not given), for which the Potency result was “inactive”. Consider `CCOP(=O)(OCC)Oc1nc(Cl)c(Cl)cc1Cl`, for which the Potency entry is “inactive”. As for `CCCCn1cc[n+](C)c1` (tested in a mixture with another compound), the Potency result was “inactive”.

`ClC1(Cl)C2(Cl)C3(Cl)C4(Cl)C(Cl)(Cl)C5(Cl)C3(Cl)C1(Cl)C5(Cl)C24Cl` (stereo not given): the Potency entry is “inactive”. In the case of `N#Cc1ccc(N(CC(N)=O)CC(F)(F)F)cc1C(F)(F)F`, the Potency result was “inactive”. Consider `C#CC1(O)CCCCC1`, for which the Potency result was “inactive”.

These data come from PubChem BioAssay (Tox21).
